TROY signal inh – blocks TROY-dependent signaling in reporter cells; 360,000 tested, 0.98% active; AID 1347056; Q293 LMP1-TROYcd NF-kB luciferase reporter, 4 h; inhibition, % at 10 µM;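 active = compounds whose plate-normalised and pattern-corrected inhibition of the luciferase reporter signal at the single screening dose is 50% or more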
CF NFkB block – inhibitors of cystic fibrosis induced NF-kB; KKLEB NF-kB-GFP reporter, PAF-induced, GFP fluorescence overnight; inhibition, % at 5 µM; 360,000 tested, 0.86% active;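 active = at least 50% inhibition at 5 µM, scaled per plate between neutral and stimulator controls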;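 also: PAF is a Pseudomonas aeruginosa culture filtrate used as stimulus; plate controls were PAF-stimulated DMSO wells for no effect and unstimulated DMSO wells for full effect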
HIF-2a block – inhibitors of HIF-2a; 786-0 RCC cells HIF-2a reporter, luciferase luminescence, overnight; inhibition, % at 18.8 µM; 360,000 tested, 0.72% active; AID 624352;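 active = inhibition of the luminescence signal of 40% or more relative to plate controls, in a single-dose primary screen at 18.75 µM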
TWEAK-Fn14 inh – inhibitors of TWEAK-Fn14 interaction signaling | 360,000 tested, 2% active | inhibition, % at 10 µM | TWEAK-stimulated Fn14 reporter cells, luciferase luminescence, 8 h; in the data active = inhibition above about 50%
KKLEB tox – counter-screen for CF NF-kB inhibitors: cytotoxicity. KKLEB CF airway cells viability, ATPlite luminescence, overnight; stronger effect = lower value; cells stimulated with P. aeruginosa culture filtrate. activity change (cytotoxicity), % at 5 µM. 360,000 tested, 0.36% active. AID 602141;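 active = corrected activity change at or below -50% at 5 µM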
Peg3 prom inh – inhibitors of Peg3 promoter. HeLa PEG-Prom luciferase reporter, luminescence, overnight. inhibition, % at 20 µM. 360,000 tested, 1.7% active;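 active = inhibition of at least 50% at 20 µM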
* marks the source's active call; other numbers are inactive results; / = not tested or not shown. Compounds with a hit are over-represented: about 4% of the library has one in this group of screens.

SMILES	TROY signal inh	CF NFkB block	HIF-2a block	TWEAK-Fn14 inh	KKLEB tox	Peg3 prom inh
COc1ccc(Sc2ccc(NC(=O)c3ccccc3Cl)cc2C#N)cc1	1.1	8.3	-2.0	14.8	-10.2	23.3
O=C(NCCc1ccccc1)c1ccc(Cl)c(S(=O)(=O)N2CCCC2)c1	-29.0	21.6	-164.5	-11.8	-3.0	-104.2
CCC(C)NC(=O)CCc1c(C)nc2c(c(C)nn2-c2ccccc2)c1C (stereo not drawn)	18.2	-8.5	13.9	12.7	5.2	16.1
C=CCN(c1ccccc1OC)S(=O)(=O)c1cccc(C(=O)OCC(=O)c2c[nH]c3ccccc23)c1	17.0	4.3	7.4	84.7*	0.5	27.9
Cc1cccc(NC(=O)C2CCCN(S(=O)(=O)c3cccs3)C2)c1C (stereo not drawn)	-2.6	6.2	8.1	19.2	-3.7	23.6
Cc1ccc(NC(=O)c2ccc(OCC3CCCO3)cc2)cc1Cl (stereo not drawn)	-18.5	-2.5	-247.9	3.7	6.2	-403.9
O=C(NC1CCCCCCC1)c1cc(F)c(F)cc1Cl	-42.1	6.1	-158.0	-29.6	2.7	-153.6
Cc1ccc(S(=O)(=O)N2C[C@H]3[C@H]4C(=O)N(C)C(=O)[C@H]4CC(=O)[C@H]3[C@@H]2c2ccccc2Cl)cc1	-9.2	-0.1	3.4	33.0	-10.2	-10.5
O=C([C@@H]1Cc2ccccc2CN1)N1CCN(Cc2ccccc2)CC1	5.8	1.5	7.1	-11.9	13.5	3.1
CC(=O)c1ccc(NC(=S)Nc2ccc(Br)c(Cl)c2)cc1	-24.5	-6.1	-187.4	-24.9	10.7	-51.9
Cc1cccc(C(C)C)c1NC(=O)COC(=O)c1cccc(S(=O)(=O)N2CCc3ccccc3C2)c1	7.5	19.8	16.6	-18.3	-13.9	59.8*
O=C(CCSc1ccccc1)Nc1nc2c(s1)COc1ccccc1-2	26.1	-24.2	-9.8	-22.5	-8.5	54.0*
COc1ccc(/C=C/C(=O)OCC(=O)NC(C)CCc2ccccc2)cc1 (stereo not drawn)	1.1	-19.2	7.5	15.0	13.0	13.5
O=C(Nc1ccc(OCc2ccccc2)cc1)c1cccnc1	-32.8	7.0	-107.4	-11.9	8.9	-53.6
COc1ccc(CCn2c(-c3ccco3)nc3nc4ccccc4nc32)cc1	31.8	-9.8	-117.7	57.2*	-2.9	-69.4
COc1ccc(/C=C2\Sc3ccc(C(=O)N4CCN(Cc5ccccc5)CC4)cc3N(C)C2=O)cc1OC	56.0*	14.7	29.4	83.8*	-17.3	49.2
C(=N\Nc1nc2ccccc2[nH]1)/c1c[nH]c2ccccc12	-24.8	-55.1	-236.8	51.2*	20.6	-217.4
CN(C)CCOc1ccc2c(c1)C(=O)C(=Cc1ncc([N+](=O)[O-])n1C)C2	17.5	-64.1	21.3	-0.1	-16.5	103.2*
COc1ccc(CNCCC(c2ccc(OC(C)C)cc2)c2ccccc2OC)cc1 (stereo not drawn)	-8.6	27.3	28.4	2.5	-32.5	113.1*
Cc1csc(NC(=O)CN2C(=O)C3CC=CCC3C2=O)n1 (stereo not drawn)	/	1.4	11.9	73.4*	0.1	5.5
O=C(COC(=O)C12CC3CC(CC(O)(C3)C1)C2)Nc1ccc(Br)cc1F	58.4*	21.4	-212.1	32.6	0.7	-234.4
CCCC(=O)N(C1CC(C)C(C#N)(C#N)C1(C#N)C#N)N(C)C (stereo not drawn)	28.1	10.9	85.7*	5.5	1.1	107.3*
COc1ccc(-c2ccc(SC)nn2)cc1	46.3	6.8	10.4	88.1*	-11.5	27.2
O=C(c1c[nH]c(C(=O)C(Cl)(Cl)Cl)c1)c1ccc(F)cc1F	-6.3	2.4	-4.8	20.8	8.2	38.2
Cc1ccccc1Nc1nc(N)nc(CSc2nc3ccccc3s2)n1	-19.8	-7.6	-34.6	-17.3	-4.3	-36.7
SMILES	TROY signal inh	CF NFkB block	HIF-2a block	TWEAK-Fn14 inh	KKLEB tox	Peg3 prom inh
O=[N+]([O-])c1ccccc1COc1ccc(Cl)c2cccnc12	-3.0	0.1	-175.0	65.3*	-1.9	-146.8
CC(=O)Nc1cccc(NC(=O)CSc2nc(C)c(C)c(C)c2C#N)c1	21.8	-8.4	12.0	37.3	7.3	-7.1
Cc1csc(NC(=O)c2cc3c(s2)CCCCC3)n1	76.6*	9.0	27.4	94.6*	-63.1*	57.7*
CCC(C)CN1C(=O)CN(S(C)(=O)=O)CC1(C)C(=O)NCc1ccccc1 (stereo not drawn)	/	/	11.0	/	/	/
Cc1ccc2ccccc2c1C(O)c1ncc(-c2ccccc2F)[nH]1 (stereo not drawn)	2.5	-42.5	10.4	5.6	-0.9	3.7
CCOc1ccc(S(=O)(=O)NCCC(=O)NC2CCC(C)CC2)cc1 (stereo not drawn)	3.4	-15.4	1.4	-10.2	15.6	2.5
Clc1ccc(-c2csc3ncnc(NCCN4CCOCC4)c23)cc1	23.2	44.1	21.7	18.4	-12.6	14.4
Nc1nc(CSC(=S)N2CCOCC2)nc(Nc2ccccc2)n1	-71.5	17.2	-177.5	-1.4	-7.3	-294.4

Compound activity (PubChem)
